A number with no mark means an inactive call. Activity calls are given as the source filed them.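 How the source made its calls, unless noted: active means mean inhibition above 46.5%, the solvent-only control mean plus 3 SD; inactive means the rest.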
Columns and labels:
[1] = target: Nuclear receptor coactivator 3 (Homo sapiens) (UniProt Q9Y6Q9); assay: SRC3 coactivator transcriptional activity inhibitors, confirmation, cell-based, luminescence, quadruplicate (AID 588792;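 active means mean inhibition over 43.08%, the solvent-only control mean plus 3 SD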;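 further: 0% = DMSO treated cells and 100% = gossypol at 36 µM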); settings: HEK293 GAL4-SRC3 luciferase reporter, at 3.6 µM, active compounds read high
[2] = tested on: transactivating tegument protein VP16 (Human herpesvirus 1), Gal4-VP16 luciferase reporter; assay: VP16 transactivation inhibitors, counter-screen for SRC3 inhibitor project, cell-based, luminescence, high throughput (AID 588794; in the data active means inhibition above about 30%); settings: mammalian cells, VP16-driven luciferase reporter luminescence; at 3.6 µM; active compounds read high
[3] = target: Nuclear receptor coactivator 1 (Homo sapiens) (UniProt Q15788); assay: SRC1 coactivator transcriptional activity inhibitors, confirmation, cell-based, luminescence, quadruplicate (AID 588820;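 active means mean inhibition above 46.68%, the untreated control wells mean plus 3 SD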;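 further: 0% = DMSO wells and 100% = gossypol 36 µM treated wells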); settings: HEK293 GAL4-SRC1 luciferase reporter, at 3.6 µM, active compounds read high
[4] = VP16 transactivation inhibitors, counter-screen for SRC1 inhibitor project, cell-based, luminescence, high throughput (AID 588824; in the data active means inhibition above about 25%); settings: cell-based VP16 transactivation luciferase luminescence; at 3.6 µM; active compounds read high
[5] = tested on: transactivating tegument protein VP16 (Human herpesvirus 1); assay: VP16 transactivation reporter inhibitors, counter-screen for SRC2 inhibitor project, cell-based, luminescence, single concentration (AID 652007; in the data active means inhibition above about 36%); settings: cell-based VP16 transactivation luciferase reporter, at 8.9 µM, active compounds read high
[6] = target: Nuclear receptor coactivator 2 (Homo sapiens) (UniProt Q15596); assay: SRC2 coactivator transcriptional activity inhibitors, confirmation, cell-based, luminescence, HEK293, triplicate (AID 652008); settings: HEK293 GAL4-SRC2 luciferase reporter, at 8.9 µM, active compounds read high;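 further: 0% = DMSO-treated cells and 100% = Gossypol at 36 µM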
[7] = target: Nuclear receptor subfamily 5 group A member 2 (Homo sapiens) (UniProt O00482); assay: LRH-1 (NR5A2) inverse agonists, retest, confirmation, cell-based, luminescence (AID 651613; in the data active means inhibition above about 42%;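 further: HEK293T cells co-transfected with LRH-1 and StAR promoter luciferase reporter; 0% = vehicle wells and 100% = parental cells lacking receptor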); settings: cell-based LRH-1 luciferase reporter, inverse agonism; at 3.6 µM; active compounds read high
[8] = target: Steroidogenic factor 1 (Homo sapiens) (UniProt Q13285); assay: SF1 (NR5A1) inverse agonists, counter-screen for LRH-1 inverse agonist project, cell-based, luminescence, high throughput (AID 651614; in the data active means inhibition above about 44%;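 further: cells cotransfected with StAR promoter reporter and SF1 expression vector; 0% = vehicle on cells with receptor and 100% = vehicle on cells lacking receptor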); settings: cell-based SF1 luciferase reporter, at 3.6 µM, active compounds read high
[9] = StAR promoter reporter inhibitors, counter-screen for LRH-1 inverse agonist project, cell-based, luminescence, high throughput (AID 651611; in the data active means inhibition above about 28%); settings: StAR promoter luciferase reporter counterscreen, at 3.6 µM, active compounds read high
[10] = VP16 transactivation reporter inhibitors, counter-screen for LRH-1 inverse agonist project, cell-based, luminescence, high throughput (AID 651615; in the data active means inhibition above about 33%); settings: Gal4-VP16 luciferase reporter cells, at 3.6 µM, active compounds read high

Sequence of Nuclear receptor coactivator 3 (Homo sapiens) (Q9Y6Q9 whole entry, looked up, the tested form may be a part): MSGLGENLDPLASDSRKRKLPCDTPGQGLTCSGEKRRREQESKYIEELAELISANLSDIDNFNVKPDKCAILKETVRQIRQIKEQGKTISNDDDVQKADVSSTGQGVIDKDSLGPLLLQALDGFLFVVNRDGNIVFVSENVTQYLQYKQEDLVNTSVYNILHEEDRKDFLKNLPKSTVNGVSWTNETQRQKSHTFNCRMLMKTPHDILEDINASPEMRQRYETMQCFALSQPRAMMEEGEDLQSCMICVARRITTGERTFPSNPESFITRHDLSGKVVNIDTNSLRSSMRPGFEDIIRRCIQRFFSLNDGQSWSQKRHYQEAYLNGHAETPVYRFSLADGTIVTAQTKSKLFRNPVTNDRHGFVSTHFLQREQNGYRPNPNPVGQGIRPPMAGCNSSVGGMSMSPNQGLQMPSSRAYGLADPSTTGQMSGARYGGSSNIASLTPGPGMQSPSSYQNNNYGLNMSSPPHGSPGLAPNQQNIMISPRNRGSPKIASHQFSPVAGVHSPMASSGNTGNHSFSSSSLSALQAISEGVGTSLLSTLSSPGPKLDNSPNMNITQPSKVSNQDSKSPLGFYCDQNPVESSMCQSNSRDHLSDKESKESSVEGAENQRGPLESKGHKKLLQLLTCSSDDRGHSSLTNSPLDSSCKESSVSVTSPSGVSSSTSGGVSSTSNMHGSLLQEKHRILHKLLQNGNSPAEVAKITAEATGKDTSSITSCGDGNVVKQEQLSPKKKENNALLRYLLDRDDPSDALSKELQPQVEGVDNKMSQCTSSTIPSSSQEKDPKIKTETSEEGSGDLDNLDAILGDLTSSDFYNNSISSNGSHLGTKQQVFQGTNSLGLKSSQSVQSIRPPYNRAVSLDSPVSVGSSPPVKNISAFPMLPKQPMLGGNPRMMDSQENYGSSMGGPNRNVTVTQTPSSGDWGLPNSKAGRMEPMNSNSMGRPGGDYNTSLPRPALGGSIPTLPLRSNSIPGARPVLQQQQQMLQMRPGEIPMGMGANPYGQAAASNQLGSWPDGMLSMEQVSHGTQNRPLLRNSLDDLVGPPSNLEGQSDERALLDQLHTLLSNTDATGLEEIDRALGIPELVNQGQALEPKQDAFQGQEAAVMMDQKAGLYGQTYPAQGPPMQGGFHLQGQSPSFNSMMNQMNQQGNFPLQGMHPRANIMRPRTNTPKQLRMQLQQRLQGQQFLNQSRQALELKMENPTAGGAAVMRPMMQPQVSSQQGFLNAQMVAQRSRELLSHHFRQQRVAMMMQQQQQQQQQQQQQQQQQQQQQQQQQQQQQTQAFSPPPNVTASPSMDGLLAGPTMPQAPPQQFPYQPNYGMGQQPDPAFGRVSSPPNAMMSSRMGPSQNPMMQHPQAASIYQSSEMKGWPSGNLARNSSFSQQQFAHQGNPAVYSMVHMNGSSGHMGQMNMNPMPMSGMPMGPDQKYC
Sequence of Steroidogenic factor 1 (Homo sapiens) (Q13285 whole entry, looked up): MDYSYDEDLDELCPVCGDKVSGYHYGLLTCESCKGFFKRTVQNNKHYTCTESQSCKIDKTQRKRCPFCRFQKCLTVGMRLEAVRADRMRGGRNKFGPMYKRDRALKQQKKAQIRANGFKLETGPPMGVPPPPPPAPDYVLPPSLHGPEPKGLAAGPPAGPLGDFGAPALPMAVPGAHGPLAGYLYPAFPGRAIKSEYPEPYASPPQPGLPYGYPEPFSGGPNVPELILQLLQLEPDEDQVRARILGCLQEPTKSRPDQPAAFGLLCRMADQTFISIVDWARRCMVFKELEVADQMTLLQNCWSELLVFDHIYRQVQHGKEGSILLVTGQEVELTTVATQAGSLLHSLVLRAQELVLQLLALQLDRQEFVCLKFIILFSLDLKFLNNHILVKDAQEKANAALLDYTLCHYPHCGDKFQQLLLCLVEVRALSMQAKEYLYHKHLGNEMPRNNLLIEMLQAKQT
Sequence of Nuclear receptor subfamily 5 group A member 2 (Homo sapiens) (O00482 whole entry, looked up): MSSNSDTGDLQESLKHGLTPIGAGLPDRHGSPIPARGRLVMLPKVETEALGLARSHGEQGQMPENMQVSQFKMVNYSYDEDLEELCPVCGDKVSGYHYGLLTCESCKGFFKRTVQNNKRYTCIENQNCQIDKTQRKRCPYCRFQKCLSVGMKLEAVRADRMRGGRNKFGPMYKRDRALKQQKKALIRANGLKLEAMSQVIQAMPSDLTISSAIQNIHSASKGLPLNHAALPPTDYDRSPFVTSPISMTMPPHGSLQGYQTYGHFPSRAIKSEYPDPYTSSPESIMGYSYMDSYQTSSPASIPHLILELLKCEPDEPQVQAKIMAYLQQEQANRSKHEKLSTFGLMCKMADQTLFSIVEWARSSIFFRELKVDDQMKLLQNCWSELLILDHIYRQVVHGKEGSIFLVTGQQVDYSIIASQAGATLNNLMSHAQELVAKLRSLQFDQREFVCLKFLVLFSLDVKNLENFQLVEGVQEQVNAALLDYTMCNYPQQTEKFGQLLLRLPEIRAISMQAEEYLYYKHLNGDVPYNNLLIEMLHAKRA
Sequence of Nuclear receptor coactivator 1 (Homo sapiens) (Q15788 whole entry, looked up, the tested form may be a part): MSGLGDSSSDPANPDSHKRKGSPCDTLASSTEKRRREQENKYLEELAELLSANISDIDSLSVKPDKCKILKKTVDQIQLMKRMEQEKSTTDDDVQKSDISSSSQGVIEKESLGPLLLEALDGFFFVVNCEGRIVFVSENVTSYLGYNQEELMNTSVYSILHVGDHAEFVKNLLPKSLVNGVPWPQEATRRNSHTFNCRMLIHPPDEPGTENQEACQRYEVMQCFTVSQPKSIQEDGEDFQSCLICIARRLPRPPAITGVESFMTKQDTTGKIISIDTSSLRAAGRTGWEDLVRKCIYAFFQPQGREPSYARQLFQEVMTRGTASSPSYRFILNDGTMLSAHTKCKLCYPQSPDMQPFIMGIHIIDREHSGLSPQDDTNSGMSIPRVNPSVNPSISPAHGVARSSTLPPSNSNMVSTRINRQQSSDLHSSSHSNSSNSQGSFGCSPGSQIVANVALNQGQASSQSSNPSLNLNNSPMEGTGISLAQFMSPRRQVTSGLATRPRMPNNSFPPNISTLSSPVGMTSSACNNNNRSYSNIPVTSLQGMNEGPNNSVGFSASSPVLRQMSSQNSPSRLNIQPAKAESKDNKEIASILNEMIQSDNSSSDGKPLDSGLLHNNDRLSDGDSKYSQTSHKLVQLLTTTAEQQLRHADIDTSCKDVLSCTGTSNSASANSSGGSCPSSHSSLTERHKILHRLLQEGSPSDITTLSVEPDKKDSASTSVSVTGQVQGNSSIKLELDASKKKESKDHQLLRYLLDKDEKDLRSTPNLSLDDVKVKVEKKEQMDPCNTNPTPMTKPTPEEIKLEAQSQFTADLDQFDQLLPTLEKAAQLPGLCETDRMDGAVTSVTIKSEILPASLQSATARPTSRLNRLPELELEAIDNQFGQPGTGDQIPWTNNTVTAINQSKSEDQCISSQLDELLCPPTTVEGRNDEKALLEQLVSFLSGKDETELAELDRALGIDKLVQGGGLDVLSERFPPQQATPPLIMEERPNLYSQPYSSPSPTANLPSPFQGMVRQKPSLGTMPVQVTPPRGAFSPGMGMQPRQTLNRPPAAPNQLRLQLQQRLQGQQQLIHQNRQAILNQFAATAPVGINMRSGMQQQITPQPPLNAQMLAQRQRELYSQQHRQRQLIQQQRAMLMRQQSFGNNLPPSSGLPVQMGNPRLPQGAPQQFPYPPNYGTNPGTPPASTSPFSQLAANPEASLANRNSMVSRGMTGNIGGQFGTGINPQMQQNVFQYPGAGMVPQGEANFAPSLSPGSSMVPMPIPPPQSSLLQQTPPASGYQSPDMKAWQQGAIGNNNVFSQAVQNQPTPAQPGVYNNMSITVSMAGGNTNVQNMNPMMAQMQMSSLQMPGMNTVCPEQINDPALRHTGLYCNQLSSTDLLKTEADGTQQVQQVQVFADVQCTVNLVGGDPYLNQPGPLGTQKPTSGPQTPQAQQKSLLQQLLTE

| Structure (SMILES) | inhibition [1] | inhibition [2] | inhibition [3] | inhibition [4] | inhibition [5] | inhibition [6] | inhibition [7] | inhibition [8] | inhibition [9] | inhibition [10] |
| --- | --- | --- | --- | --- | --- | --- | --- | --- | --- | --- |
| CCN(CC)Cc1c(O)ccc2c([N+](=O)[O-])c(C)n(-c3ccc(OC)cc3)c12 | 69% (active) | 50.9% (active) | 68.7% (active) | 54.7% (active) | 15.8% | 41.4% |  |  |  |  |
| Cc1ccc(Sc2c(C=O)c3ccccc3n2C)cc1 | 63.2% (active) | 42.4% (active) | 54% (active) | 46.9% (active) | 7.13% | 42.5% |  |  |  |  |
| C[C@H]1O[C@@H](O[C@H]2[C@@H](O)C[C@H](O[C@H]3[C@@H](O)C[C@H](O[C@H]4CC[C@@]5(C)[C@H](CC[C@@H]6[C@@H]5C[C@@H](O)[C@]5(C)[C@@H](C7=CC(=O)OC7)CC[C@]65O)C4)O[C@@H]3C)O[C@@H]2C)C[C@H](O)[C@@H]1O | 96.8% (active) | 88.6% (active) | 80.6% (active) | 87.5% (active) | 70.2% (active) | 55.2% (active) | 110% (active) | 97.7% (active) |  |  |
| O[C@@H]1[C@@H](O)C=C2CCN3Cc4cc5c(cc4[C@H]1C23)OCO5 (some centres undefined) | 84.3% (active) | 77.5% (active) | 48.1% (active) | 76.7% (active) | 15.7% | -13.8% | 105% (active) | 93.4% (active) |  |  |
| CC(C)(C)c1ccc(Oc2ccc(NC(=O)c3ccccc3C(=O)O)cn2)cc1 | 4.23% | 10.3% | 2.66% | 7.37% | 39.5% (active) | 62.4% (active) |  |  |  |  |
| COc1cc2cc(C(=O)Nc3ccc4c(c3)OCCO4)[nH]c2cc1OC | 27.4% | -26.5% | -2.55% | -48.8% | -41.9% | 38.2% | -49.1% | -20.5% | -32.3% | -35.9% |
| COc1ccc(N(C(=O)CCl)C(C(=O)NC2CCCCC2)c2cccnc2)cc1 (centres undefined) | 75.7% (active) | 56.5% (active) | 38.8% | 51.5% (active) | 68.8% (active) | 69% (active) |  |  |  |  |
| O=C(Nc1ccc2c(c1)OCCO2)C(c1ccnc2ccccc12)N1CCN(c2ccc(C(F)(F)F)cn2)CC1 (centres undefined) | 24.6% | 18.1% | 11.8% | 30.7% (active) | -0.8% | 57.8% (active) |  |  |  |  |
| c1cc(-c2cnc3cccnn23)c2cccnc2c1 | 65.8% (active) | 42.7% (active) | 57.9% (active) | 40.2% (active) | -9.33% | 26.5% |  |  |  |  |
| CC(C)(C)NCC(=Cc1ccccc1)C(=O)c1ccccc1 | 50% (active) | 82.9% (active) | -38.5% | 87.5% (active) | 72.5% (active) | 71.1% (active) | 84.1% (active) | 84.3% (active) | 44.6% (active) | 89.1% (active) |
| C=C1C(=O)O[C@H]2C[C@H]1[C@@H](OC(C)=O)C/C(C)=C/CC/C(C)=C\CC[C@]2(C)O | 43.6% (active) | 57.6% (active) | 37% | 49.1% (active) | 34.3% | 28.4% |  |  |  |  |
| CCc1c(C)nc2ccc(Br)cc2c1SCCC#N | 58.4% (active) | 44.3% (active) | 66.9% (active) | 33.5% (active) | 9.39% | 34.7% |  |  |  |  |
| Cc1csc(SCC(=O)c2cc(C)n(Cc3cccs3)c2C)n1 | 9.06% | -12.3% | -81.8% | -42.6% | -28.2% | 31.4% |  |  |  |  |
| COc1ccc(-c2nc(-c3ccccn3)no2)cc1 | 63.4% (active) | 48.2% (active) | 16.6% | 44.4% (active) | 62.5% (active) | 80.7% (active) |  |  |  |  |
| CNc1ccc2ncc(-c3ccc(OC)c(OC)c3)n2n1 | 80.1% (active) | 63.1% (active) | 75.4% (active) | 60.1% (active) | -12.4% | 37.3% |  |  |  |  |
| Cc1ccc(OCC(=O)c2cc(C)n(Cc3cccs3)c2C)c([N+](=O)[O-])n1 | 21% | 8.55% | 24% | 14.2% | 10.7% | 52.2% (active) |  |  |  |  |
| c1csc(CNc2ncnc3ccc(-c4ccoc4)cc23)c1 | 62.6% (active) | 41.1% (active) | 34.6% | 37% (active) | 5.65% | 37.1% |  |  |  |  |
